MEP2 TOR yeast – yeast TOR pathway MEP2-GFP modulation; S. cerevisiae MEP2-GFP strain, flow cytometry GFP, 3 h; 100% = DMSO control level; 330,000 tested, 0.51% active; GFP response vs DMSO, % at 10 µM;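 active means GFP response versus DMSO above a set limit, roughly screen mean plus 3 SD, cut at about 180% in these data; inconclusive means fewer than 70 cells counted for a yeast strain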;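 further: median GFP fluorescence of the barcode-gated MEP2-GFP cells per well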
Efflux pump inh – blocks antifungal efflux pumps in multiplex yeast assay. inhibition, % at 10 µM. S. cerevisiae Candida pump triplex, Nile Red efflux. 330,000 tested, 0.44% active;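 active means plate passing quality check with inhibition over a set limit, or well fluorescence over plate mean plus 4 SD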;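 further: Nile Red retained in pooled yeast measured as flow cytometry median fluorescence; higher means more Nile Red kept so more efflux inhibition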
CIT2 TOR yeast – yeast TOR pathway CIT2-GFP modulation | S. cerevisiae CIT2-GFP strain, flow cytometry, 3 h; 100 means same as DMSO wells | GFP response vs DMSO, % at 10 µM | 320,000 tested, 0.065% active | AID 2029;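 active means GFP response relative to DMSO above a set limit, near the screen mean plus 3 SD, cut at about 150% in these data; inconclusive means Fewer than 70 cells measured for a yeast strain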;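 further: ratio of well median GFP fluorescence to mean of DMSO wells on the plate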
LAP4-GFP MLPCN – modulators of TOR pathway LAP4-GFP in S. cerevisiae | S. cerevisiae LAP4-GFP multiplex, flow cytometry GFP, 3 h; median GFP as percent of DMSO wells | GFP response vs DMSO, % at 10 µM | 320,000 tested, 0.34% active | AID 2023;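 active means GFP response vs DMSO above a set limit, about the screen mean plus 3 SD, cut at about 150% in these data; inconclusive means under 70 cell events counted for the yeast strain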
AGP1 TOR yeast – yeast TOR pathway AGP1-GFP modulation. S. cerevisiae AGP1-GFP multiplex flow cytometry, 3 h; GFP as percent of DMSO wells. AID 2066. GFP response vs DMSO, % at 10 µM. 320,000 tested, 0.02% active;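 active means GFP response relative to DMSO above a set limit, near screen average plus 3 SD, cut at about 150% in these data; inconclusive means fewer than 70 cells counted for the yeast strain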;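 further: median GFP channel fluorescence of the gated AGP1 strain per well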
RPL19A-GFP yeast – alters RPL19A-GFP fluorescence in TOR pathway yeast screen; 330,000 tested, 0.3% active; S. cerevisiae RPL19A-GFP strain, flow cytometry, 3 h; active compounds read low; percent response vs DMSO, % at 10 µM;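 active means percent response vs DMSO below 50%; inconclusive means fewer than 70 events counted for the yeast strain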;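 further: median channel GFP fluorescence of the barcoded RPL19A-GFP strain; lower means less RPL19A-GFP as with rapamycin TOR inhibition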
Yeast cmpd fluor – flagged as fluorescent in efflux inhibitor counter-screen; shares compounds with Efflux pump inh; S. cerevisiae AD/pABC3, compound fluorescence, flow cytometry; fluorescence ratio to DMSO, % at 10 µM; 1,700 tested, 4% active; AID 588517;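 active means fluorescence ratio to DMSO above its plate's cutoff, the plate mean ratio plus 5 SD, cut at about 210% in these data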;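 further: unstained yeast with no Nile Red so the signal is compound autofluorescence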
Mdr1 pump inh – blocks the Candida albicans Mdr1 efflux pump in yeast; shares compounds with Efflux pump inh; S. cerevisiae AD/CaMDR1, Nile Red efflux, flow cytometry; inhibition, % at 10 µM; 1,700 tested, 1% active; in the data active means inhibition above about 26%;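 further: higher means more Nile Red retained so more efflux inhibition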
CaCdr2 efflux inh – blocks the Candida albicans Cdr2 efflux pump in yeast. Nile Red retention ratio vs DMSO, % at 10 µM. 1,700 tested, 4% active. shares compounds with Efflux pump inh. AID 588520. S. cerevisiae AD/CaCDR2, Nile Red retention, flow cytometry; in the data active means Nile Red retention ratio vs DMSO above about 190%;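 further: higher ratio means more blocking of Cdr2 efflux of the dye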
Cdr1 pump inh – inhibitors of Candida albicans Cdr1 efflux pump. shares compounds with Efflux pump inh. S. cerevisiae AD/CaCDR1, Nile Red efflux, flow cytometry. inhibition, % at 10 µM. 1,700 tested, 1% active;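 active means inhibition above the screen-wide mean plus twice its standard deviation, cut at about 32% in these data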
Each line names hits and unclear results; the compound was inactive in the other large screens (follow-up assays come after a bar, where shown); [ ] = another dose, or the depositor's remark. This is a sample that favours compounds with a hit; in the whole collection about 1.3% have one here.

COc1ccc(CCNC(=O)C2CC3Cn4c(nc5ccccc54)C3N2Cc2ccccc2)cc1 (stereo not given)	none
Cc1cc(Cl)ccc1Oc1ncc(CN2CCN(c3ccccc3)CC2)s1	Efflux pump inh 0.5 | Yeast cmpd fluor inactive | Mdr1 pump inh inactive | CaCdr2 efflux inh inactive | Cdr1 pump inh inactive
COc1ccc(NC(=O)Nc2sc(NS(=O)(=O)c3ccccc3)nc2C)cc1	none
Cc1nn(Cc2cccc(C(=O)NC34CC5CC(CC(C5)C3)C4)c2)c(C)c1Br	Efflux pump inh 0.3 | Yeast cmpd fluor inactive | Mdr1 pump inh inactive | CaCdr2 efflux inh inactive | Cdr1 pump inh inactive
CCOc1ccc(-c2c(C(=O)N/N=C/c3ccccc3)nnn2-c2nonc2N)cc1	none | Yeast cmpd fluor inactive | Mdr1 pump inh inactive | CaCdr2 efflux inh inactive | Cdr1 pump inh inactive
O=C(N/N=C/c1cccn1-c1ccc([N+](=O)[O-])cc1)C(O)c1ccccc1 (stereo not given)	none
COc1nc(NC23CC4CC(CC(C4)C2)C3)nc(OC)n1	Efflux pump inh 0.5 | Yeast cmpd fluor inactive | Mdr1 pump inh inactive | CaCdr2 efflux inh inactive | Cdr1 pump inh inactive
CCC1=C(OC(=O)N(CC)CC)N2C(=O)OC(=NCCc3c[nH]c4ccccc34)[C@]2(Cc2ccccc2)[C@H]2C1=CC[C@H]1C(=O)N(CC)C(=O)[C@H]12	Efflux pump inh 39 | Yeast cmpd fluor inactive | Mdr1 pump inh inactive | CaCdr2 efflux inh inactive | Cdr1 pump inh inactive
CCOC(=O)c1cccc(NC(=O)c2ccc(NC(=O)c3ccco3)cc2)c1	none | Yeast cmpd fluor inactive | Mdr1 pump inh inactive | CaCdr2 efflux inh inactive | Cdr1 pump inh inactive
Oc1nc(Nc2ccc(F)cc2)sc1/C=C1\C=Nc2ccccc21	none
Cc1ccc(NC(=O)N2CCC(NC(=O)c3cccc(F)c3)CC2)cc1	none
CCC(C)N(C(=O)Cn1nnc(-c2ccc(F)cc2)n1)C1CCS(=O)(=O)C1 (stereo not given)	Efflux pump inh 0.5 | Yeast cmpd fluor inactive | Mdr1 pump inh inactive | CaCdr2 efflux inh inactive | Cdr1 pump inh inactive
CC(C(=O)Nc1ccccc1C(=O)N1CCOCC1)N(c1ccc(Cl)cc1)S(C)(=O)=O (stereo not given)	Efflux pump inh 0.7 | Yeast cmpd fluor inactive | Mdr1 pump inh inactive | CaCdr2 efflux inh inactive | Cdr1 pump inh inactive
Cc1ccc(CC2SC(=O)NC2=O)cc1Cl (stereo not given)	none
CN(C(=O)c1ccc(NC(=O)c2ccco2)cc1)c1ccccc1	none | Yeast cmpd fluor inactive | Mdr1 pump inh inactive | CaCdr2 efflux inh inactive | Cdr1 pump inh inactive
O=C(c1c[nH]c2ccccc12)C(Cl)c1ccccc1 (stereo not given)	none
Cc1sc2ncnc(SC(C)C(=O)N3c4ccccc4Sc4ccccc43)c2c1C (stereo not given)	Efflux pump inh 15.2 | Yeast cmpd fluor inactive | Mdr1 pump inh inactive | CaCdr2 efflux inh inactive | Cdr1 pump inh inactive
O=C(O)c1ccc(Nc2nc(-c3cccnc3)nc3ccccc23)cc1	none
CCOc1ccccc1/C=N/NC(=O)c1nnn(-c2nonc2N)c1CN1CCCC1	none
Cc1cccc(N(Cc2ccccc2)C(=O)Cc2ccc(S(=O)(=O)N3CCOCC3)s2)c1	none
O=C(O)C1C2C=CC(C2)C1C(=O)NCc1ccccc1F (stereo not given)	none
O=C(COC(=O)c1ccccn1)c1ccc(Br)cc1	Efflux pump inh 1.3 | Yeast cmpd fluor inactive | Mdr1 pump inh inactive | CaCdr2 efflux inh inactive | Cdr1 pump inh inactive
CC(C)C(C(=O)O)N1C(=O)/C(=C/C=C/c2ccco2)SC1=S (stereo not given)	Efflux pump inh 1.2 | Yeast cmpd fluor inactive | Mdr1 pump inh inactive | CaCdr2 efflux inh inactive | Cdr1 pump inh inactive
O=C(COC(=O)c1c(Cl)cccc1Cl)NCC1CCCO1 (stereo not given)	Efflux pump inh 9.0 | Yeast cmpd fluor inactive | Mdr1 pump inh inactive | CaCdr2 efflux inh inactive | Cdr1 pump inh inactive
O=C(COC(=O)c1ccc2c(c1)OCCO2)NCCc1ccccc1	none
CC[C@]12c3[nH]c4cc(CCC(=O)N(C)C)ccc4c3CCN1C(=O)[C@@H](CC(=O)NCc1ccco1)C[C@@H]2C(=O)N1CCN(C(=O)C2CC2)CC1	none (no result: MEP2 TOR yeast, CIT2 TOR yeast, LAP4-GFP MLPCN, AGP1 TOR yeast, RPL19A-GFP yeast)
Cc1nn(-c2ccccc2)c2c1C(c1ccc([N+](=O)[O-])cc1)N1C(=N2)C(=O)Nc2ccccc21 (stereo not given)	none | Yeast cmpd fluor inactive | Mdr1 pump inh inactive | CaCdr2 efflux inh inactive | Cdr1 pump inh inactive
COc1ccc2c(-c3ccc(OCCN4CCOCC4)cc3)c(-c3ccccc3OC)sc2c1	none (no result: MEP2 TOR yeast, CIT2 TOR yeast, LAP4-GFP MLPCN, AGP1 TOR yeast, RPL19A-GFP yeast) | Yeast cmpd fluor inactive | Mdr1 pump inh inactive | CaCdr2 efflux inh inactive | Cdr1 pump inh inactive
O=C(Nc1cc(F)cc(F)c1)c1ccc(NCCc2ccccc2)c([N+](=O)[O-])c1	Efflux pump inh 13 | Yeast cmpd fluor inactive | Mdr1 pump inh inactive | CaCdr2 efflux inh inactive | Cdr1 pump inh inactive
Cc1ccc(-c2cc(C(=O)Nc3ccc(S(=O)(=O)Nc4onc(C)c4C)cc3)c3ccccc3n2)cc1	Efflux pump inh 0.6 | Yeast cmpd fluor inactive | Mdr1 pump inh inactive | CaCdr2 efflux inh inactive | Cdr1 pump inh inactive
CCOc1ccc(/C=c2\sc3nc(-c4ccco4)nn3c2=O)cc1OCC	none | Yeast cmpd fluor inactive | Mdr1 pump inh inactive | CaCdr2 efflux inh inactive | Cdr1 pump inh inactive
Cc1sc2ncnc(SCC(=O)NC(C)C(C)C)c2c1C (stereo not given)	Efflux pump inh 0.8 | Yeast cmpd fluor inactive | Mdr1 pump inh inactive | CaCdr2 efflux inh inactive | Cdr1 pump inh inactive
COc1ccccc1CNS(=O)(=O)c1ccc2c(c1)CC(C)N2C(=O)C1CCC1 (stereo not given)	none | Yeast cmpd fluor inactive | Mdr1 pump inh inactive | CaCdr2 efflux inh inactive | Cdr1 pump inh inactive
C=CCC(=O)N1CCCC(CO)(Cc2ccc(F)cc2F)C1 (stereo not given)	none
CC1(C)CC[C@]2(C(=O)O)CC[C@]3(C)C(=CC[C@@H]4[C@@]5(C)CC[C@H](O)C(C)(C)[C@@H]5CC[C@]43C)[C@@H]2C1	none
O=C1/C(=C/c2ccc(O)c(O)c2)Oc2cc(O)ccc21	Efflux pump inh 2.4 | Yeast cmpd fluor inactive | Mdr1 pump inh inactive | CaCdr2 efflux inh inactive | Cdr1 pump inh inactive
COc1cccc(C(C(=O)NC(C)(C)C)N(C(=O)CCC(=O)Nc2cc(C)on2)C(C)(C)C)c1OC (stereo not given)	none | Yeast cmpd fluor inactive | Mdr1 pump inh inactive | CaCdr2 efflux inh inactive | Cdr1 pump inh inactive
COCCN(CCOC)S(=O)(=O)c1ccc(C(=O)Nc2ccc([N+](=O)[O-])cc2OC)cc1	none
Cc1c(C(=O)N/N=C/c2c(O)ccc3ccccc23)nnn1-c1nonc1N	Efflux pump inh 1.0 | Yeast cmpd fluor inactive | Mdr1 pump inh inactive | CaCdr2 efflux inh inactive | Cdr1 pump inh inactive
